Potency data for 39 compounds are collected here from PubChem BioAssay AID720517 (National Center for Advancing Translational Sciences (NCATS), 2013).

Results filed as inconclusive are left out. A call without a number means that no potency is given here. Calls of active or inactive are those of the source. Calls come from the whole dose curve; as a rule, active = well fitted activation curve with a large enough effect; inconclusive = small, poorly fitted or top-dose-only effect; inactive = flat fitted curve, though single readings scatter.

This assay can be described thus: qHTS for Inhibitors of Cell Surface uPA Generation: FP59 Counterscreen for Cherry-picked Compounds. Conditions: FP59 anthrax toxin cytotoxicity counterscreen, cells; series mostly up to 115 µM.
With `Cc1ccc(N=C2SCCCN2C(=O)c2cccc(N3C(=O)CCC3=O)c2)cc1Cl`, the Potency result was “inactive”.

Consider `O=C(CSc1nncs1)NC(=O)NCc1ccco1`, for which the Potency result is “inactive”.

`COc1ccc(NC(=O)CC(C)CC(=O)NCc2ccccc2)c(OC)c1` (centres undefined): the Potency entry was “inactive”.

For the compound `COc1ccc(CC(=O)Nc2nc(C)cs2)cc1OC`, the Potency result was “inactive”.

In the case of `Cc1cccc(/C=N/Nc2cc(N3CCOCC3)nc(N3CCOCC3)n2)c1`, the Potency entry is “inactive”.

With `Cc1ccc(Cl)c(N/C=C/C(=O)c2ccccc2)c1`, the Potency result was “inactive”.

Take `Cc1cc(C)c(S(=O)(=O)N2CCCOC2CNC(=O)C(=O)NCc2cccs2)c(C)c1` (centres undefined): the Potency entry was “inactive”.

For `CCCCCN(C(=O)CCC(=O)OCCOc1cccc(Cl)c1)c1c(N)n(CCCC)c(=O)[nH]c1=O`, the Potency result was “inactive”.

As to `Cc1ccc2oc(C(=O)N(Cc3ccc(N(C)C)cc3)C3CCS(=O)(=O)C3)c(C)c2c1` (centres undefined), the Potency entry was “inactive”.

Turning to `Cc1cccc(NC(=O)C2CCCN(S(=O)(=O)c3cccc4cccnc34)C2)c1` (centres undefined), the Potency entry is “inactive”.

For `COCCN(CCOC)c1nc(-c2ccc(C)cc2)nc2ccccc12`, the Potency entry was “inactive”.

As for `COc1ccc(NC(=O)c2cccnc2N2CCOCC2)cc1`, the Potency result is “inactive”.

With `Cc1[nH]c2ccccc2c1C(=O)COC(=O)c1cccc(S(=O)(=O)N2CCCCC2)c1`, the Potency entry is “inactive”.

For the compound `CC(=O)c1cnc2nc(SCc3cccc(C)c3)nn2c1C`, the Potency result is “inactive”.

On to `COc1ccc(C2NC(=O)CCC2[N+](=O)[O-])c(OC)c1OC` (centres undefined), for which the Potency result is “inactive”.

In the case of `CCCOC(=O)CSC1=C(C#N)C(c2ccccc2Cl)CC(=O)N1` (centres undefined), the Potency result was “inactive”.

Take `O=C(/C=C/c1ccc(O)c(O)c1)O[C@@H]1C[C@](O)(C(=O)O)C[C@@H](O)[C@H]1O`: the Potency result was “inactive”.

As for `COc1cc2oc(=O)ccc2cc1[C@H](O)[C@@H](O)C(C)(C)O`, the Potency result was “inactive”.

With `COc1cc(CCC(=O)OCC(=O)NCc2ccccc2)cc(OC)c1OC`, the Potency result was “inactive”.

In the case of `COc1ccc2cc(CCNC(=O)c3ccc4c(c3)OCO4)c(=O)[nH]c2c1`, the Potency result is “inactive”.

Take `COc1cc(CN2CCN(c3ncccn3)CC2)cc(OC)c1`: the Potency result is “inactive”.

Turning to `O=[N+]([O-])c1ccc(C[n+]2cccc(O)c2)cc1`, the Potency result was “inactive”.

Regarding `COc1ccc(-c2cc3nc(C)cc(-c4ccc(OC)cc4)n3n2)cc1`, the Potency result is “inactive”.

Consider `OCC[C@@H]1C[C@H](O)[C@@H](O)[C@]2(OCCc3ccccc32)O1`, for which the Potency result is “inactive”.

Regarding `COc1ccccc1N1CCN(C2CC(=O)N(c3ccccc3)C2=O)CC1` (centres undefined), the Potency result is “inactive”.

For the compound `CCCNC(=O)COc1coc(CN2CCN(c3ccccc3OC)CC2)cc1=O`, the Potency result was “inactive”.

For `COc1ccccc1C(=O)NCc1ccccc1`, the Potency result is “inactive”.

Regarding `CC(=O)N1CCN(C(=O)CSc2cc(C)c(Br)cc2C)CC1`, the Potency result was “inactive”.

Take `Cc1ccc(OCc2cc(C(=O)N(C)Cc3cc(C4CC4)n[nH]3)no2)cc1C`: the Potency entry was “inactive”.

With `C[C@H](CO)N1C[C@H](C)[C@@H](CN(C)C(=O)Nc2ccccc2)Oc2ccc(NC(=O)Cn3cnnn3)cc2C1=O`, the Potency entry was “inactive”.

Regarding `CCc1c(C)sc(NC(=S)N2CC(C)OC(C)C2)c1C(=O)OC` (centres undefined), the Potency entry is “inactive”.

On to `CC(=O)[C@@]1(O)[C@H](C)CC2C3CC=C4CC(OP(=O)(O)O)CC[C@]4(C)C3CC[C@@]21C` (some centres undefined), for which the Potency entry is “inactive”.

As for `COc1ccccc1CN1CC(C(=O)NCc2cccc(C)n2)CCC1=O` (centres undefined), the Potency result was “inactive”.

Turning to `CN(/N=C/c1cc(Cl)cc(Cl)c1O)C(=S)NC(C)(C)C`, the Potency result is “inactive”.

On to `CN(C(=O)c1ccccc1C(=O)OCC(=O)NCc1ccccc1)C1CCCCC1`, for which the Potency entry was “inactive”.

As to `Cc1nc2ccccc2c2oc(C(=O)Nc3ccc4c(c3)OCCO4)cc12`, the Potency entry is “inactive”.

Turning to `CC/C(=N\Nc1ccccc1[N+](=O)[O-])c1ccc(O)cc1`, the Potency result was “inactive”.

Take `CCOC(=O)C1=C(C)N(Cc2ccccc2)C(=O)NC1c1ccc(OC)cc1` (centres undefined): the Potency entry was “inactive”.

Consider `CCOC(=O)C1(CCOc2ccccc2)CCN(Cc2ccc(O)c(OC)c2)CC1`, for which the Potency entry is “inactive”.
